Screens (PubChem BioAssay)
Only some compounds are listed: those with a hit (about 7% of all), similar ones and a draw of the others.
KAT2A inh: blocks human GCN5L2 histone acetyltransferase; Potency, µM (highest dose often 58.9 µM), usual class: inhibitors; AID 504327; GCN5L2 HAT assay, ThioGlo1 CoA-SH fluorescence; 390,000 tested, 0.21% active
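ThioGlo1-coupled HAT assay: 20nM GCN5L2, 70uM acetyl-CoA, 75uM H3(1-25) peptide, pH 7.5. Fluorescence read at 340/540nm at start and after 20 min at room temperature.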
BAZ2B block: inhibitors of human BAZ2B bromodomain; Q9UIF8; AlphaScreen BAZ2B-H3K14Ac peptide displacement; Potency, µM (doses to about 114 µM), hits mostly inhibitors; 360,000 tested, 4.4% active; also: nearly all actives have a fitted effect of over 60% in size
Target sequence (Q9UIF8 whole entry, looked up): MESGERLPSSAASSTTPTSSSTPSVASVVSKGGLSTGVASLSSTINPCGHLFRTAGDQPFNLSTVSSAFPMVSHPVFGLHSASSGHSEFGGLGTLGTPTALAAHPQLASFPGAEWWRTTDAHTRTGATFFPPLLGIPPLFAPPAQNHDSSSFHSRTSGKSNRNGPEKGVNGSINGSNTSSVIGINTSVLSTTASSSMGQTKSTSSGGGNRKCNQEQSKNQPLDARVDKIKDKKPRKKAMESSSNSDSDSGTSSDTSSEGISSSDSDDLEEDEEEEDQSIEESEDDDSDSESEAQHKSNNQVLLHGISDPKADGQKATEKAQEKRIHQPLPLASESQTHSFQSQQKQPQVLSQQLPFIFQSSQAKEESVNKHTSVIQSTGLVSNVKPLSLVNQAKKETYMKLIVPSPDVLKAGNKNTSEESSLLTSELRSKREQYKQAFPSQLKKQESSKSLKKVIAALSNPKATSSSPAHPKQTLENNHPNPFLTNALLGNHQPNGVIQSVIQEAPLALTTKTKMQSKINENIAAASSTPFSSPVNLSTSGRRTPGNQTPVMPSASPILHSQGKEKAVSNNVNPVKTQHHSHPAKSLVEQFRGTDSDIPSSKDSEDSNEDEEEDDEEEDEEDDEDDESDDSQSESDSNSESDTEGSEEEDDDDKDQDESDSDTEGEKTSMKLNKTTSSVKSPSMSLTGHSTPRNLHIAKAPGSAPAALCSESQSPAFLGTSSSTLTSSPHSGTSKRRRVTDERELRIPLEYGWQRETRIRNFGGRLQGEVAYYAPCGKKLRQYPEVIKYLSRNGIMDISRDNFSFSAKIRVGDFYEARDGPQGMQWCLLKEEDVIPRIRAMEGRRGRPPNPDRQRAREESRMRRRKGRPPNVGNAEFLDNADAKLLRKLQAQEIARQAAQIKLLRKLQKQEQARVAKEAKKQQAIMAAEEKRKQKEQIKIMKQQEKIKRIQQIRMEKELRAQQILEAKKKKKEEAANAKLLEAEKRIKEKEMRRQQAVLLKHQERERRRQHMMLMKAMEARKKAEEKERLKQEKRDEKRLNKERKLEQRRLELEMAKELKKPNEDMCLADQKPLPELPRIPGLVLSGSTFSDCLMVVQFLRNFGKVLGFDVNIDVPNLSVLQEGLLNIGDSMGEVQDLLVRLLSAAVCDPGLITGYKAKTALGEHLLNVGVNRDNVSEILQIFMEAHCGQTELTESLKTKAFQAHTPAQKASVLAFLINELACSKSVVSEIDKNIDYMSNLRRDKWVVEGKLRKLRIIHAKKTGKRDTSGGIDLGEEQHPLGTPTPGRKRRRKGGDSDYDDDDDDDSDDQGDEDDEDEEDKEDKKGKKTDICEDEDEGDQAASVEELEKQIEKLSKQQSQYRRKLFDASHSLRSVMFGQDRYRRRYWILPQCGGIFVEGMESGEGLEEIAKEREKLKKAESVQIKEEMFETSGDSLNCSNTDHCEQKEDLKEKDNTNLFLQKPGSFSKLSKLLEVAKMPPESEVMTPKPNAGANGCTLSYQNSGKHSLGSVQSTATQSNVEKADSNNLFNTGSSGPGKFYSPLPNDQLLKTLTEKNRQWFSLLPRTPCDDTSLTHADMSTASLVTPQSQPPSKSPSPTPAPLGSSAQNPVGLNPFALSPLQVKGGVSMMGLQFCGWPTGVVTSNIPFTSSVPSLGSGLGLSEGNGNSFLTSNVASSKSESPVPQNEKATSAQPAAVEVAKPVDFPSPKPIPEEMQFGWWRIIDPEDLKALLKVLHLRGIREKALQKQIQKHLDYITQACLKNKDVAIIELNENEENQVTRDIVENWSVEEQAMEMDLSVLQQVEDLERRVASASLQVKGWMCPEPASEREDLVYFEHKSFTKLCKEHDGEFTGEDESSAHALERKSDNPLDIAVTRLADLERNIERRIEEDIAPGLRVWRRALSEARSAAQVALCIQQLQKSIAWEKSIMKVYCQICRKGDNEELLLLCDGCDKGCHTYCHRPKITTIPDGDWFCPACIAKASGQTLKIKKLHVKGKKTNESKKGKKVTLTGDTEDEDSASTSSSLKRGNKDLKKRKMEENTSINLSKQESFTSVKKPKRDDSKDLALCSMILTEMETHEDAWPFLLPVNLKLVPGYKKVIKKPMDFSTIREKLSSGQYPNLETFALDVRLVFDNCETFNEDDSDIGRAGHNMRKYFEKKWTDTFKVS
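Compounds, titrated to a top concentration of 110 uM, were incubated 30 min at room temperature with preformed BAZ2B/acetyl-K14 H3 peptide complex (50 nM each). Proximity signal was measured by AlphaScreen after 20 min with beads.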
PI5P4K alpha inh: blocks human PI5P4K alpha kinase activity; P48426; PI5P4Kalpha enzyme, ADP-Glo luminescence, 60 min; active compounds read low; max response, %; 330,000 tested, 1.2% active; active = max response of -50% or lower; inconclusive = between -30% and -50%; inactive = -30% or higher; also: value at the top dose of about 77 µM
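ADP-Glo luminescence end-point after a 60 min room-temperature kinase reaction. PI5P4Kalpha and substrate in HEPES pH 7.4 buffer with EGTA, 0.1% CHAPS and 5% DMSO; ATP at 5 microM final.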
PLK1 PBD block: PLK1 (human) polo-box domain binding inhibition. Plk1 PBD binding of FITC phosphopeptide, fluorescence polarization. Potency, µM, usual class: inhibitors. 360,000 tested, 2.8% active; also: series mostly up to about 57 µM; nearly all actives have a fitted effect of over 65% in size
HP1b binding inh: HP1-beta chromodomain-methylated histone interaction inhibition. AID 540317. P83916. AlphaScreen HP1-beta / biotin-H3K9me3 peptide binding. Potency, µM (series often up to 114 µM), most hits filed as inhibitors. 390,000 tested, 0.56% active; also: nearly all actives have a fitted effect of over 70% in size
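Compound inhibition of the preformed complex between 50 nM HP1-beta and 50 nM biotinylated H3K9me3 peptide was read by AlphaScreen. Buffer was PBS pH 7.4 with 0.01% Tween-20. Incubations ran 30 min at room temperature, with 10 ug/mL donor/acceptor beads.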
JMJD2A Tudor: inhibitors of human JMJD2A Tudor domain | Potency, µM (top dose mostly 114 µM), most hits filed as inhibitors | AlphaScreen JMJD2A-Tudor / H3K4me3 peptide binding | O75164 | 390,000 tested, 4.4% active; also: nearly all actives have a fitted effect of over 50% in size
A number is an active result; ! = a repeat was not active. Unless noted, calls follow the shape of the dose curve; as a rule, active = well fitted curve in the direction sought with a large enough effect; inconclusive = small, poorly fitted or top-dose-only effect, or another doubt; inactive = no such curve, though single readings can be large; an effect the other way counts as inactive or inconclusive.

`COC(=O)Nc1ccc(S(=O)(=O)NCc2ccccn2)cc1` gave KAT2A inh inactive, BAZ2B block inactive, PI5P4K alpha inh inactive, PLK1 PBD block inactive, HP1b binding inh inactive and JMJD2A Tudor 5.62µM.
`O=C(Cn1c(-c2ccccc2)noc1=O)Nc1ccc(N2CCCCCC2)cc1` gave KAT2A inh inconclusive, BAZ2B block 22µM, PLK1 PBD block inactive, HP1b binding inh inconclusive and JMJD2A Tudor 22µM.
`COc1ccc(CN2CCN(C(C)C(=O)N(C)Cc3cccc(F)c3)CC2)cc1OC` (stereo not drawn) gave KAT2A inh inactive, BAZ2B block 17.8µM, PI5P4K alpha inh inactive, PLK1 PBD block inactive, HP1b binding inh inconclusive and JMJD2A Tudor 4.47µM.
CC(=O)Nc1ccc(NC(=O)COC(=O)c2ccc(S(=O)(=O)N(C)c3ccccc3)cc2)cc1 was read as PI5P4K alpha inh inactive, PLK1 PBD block inactive, HP1b binding inh inactive and JMJD2A Tudor inactive.
For CCCCN1/C(=C/c2cccc[n+]2C)Sc2cc(NC(C)=O)ccc21 the results were KAT2A inh inactive, BAZ2B block inactive, PI5P4K alpha inh inactive, PLK1 PBD block inactive, HP1b binding inh inactive and JMJD2A Tudor 28µM.
`CN(C)c1ccc(N=Nc2ccccc2C(=O)OCC(=O)N2CCCCCC2)cc1` gave KAT2A inh inactive, BAZ2B block 12.6µM, PI5P4K alpha inh inactive, PLK1 PBD block inactive, HP1b binding inh 17.8µM and JMJD2A Tudor 28.2µM.
CCc1cccc(C)c1NC(=S)NCc1ccccc1 was read as KAT2A inh inactive, BAZ2B block inactive, PI5P4K alpha inh inactive, PLK1 PBD block inactive, HP1b binding inh inactive and JMJD2A Tudor inactive.
Screening Cc1c(C(=O)Nc2ccc3c4c(cccc24)CC3)cccc1[N+](=O)[O-] returned KAT2A inh inactive, BAZ2B block inactive, PI5P4K alpha inh inactive, PLK1 PBD block 27µM, HP1b binding inh inactive and JMJD2A Tudor inactive.
`CCN1/C(=C/C=C/c2oc3ccc4ccccc4c3[n+]2CC)Oc2ccc3ccccc3c21` gave KAT2A inh inactive, BAZ2B block inconclusive, PI5P4K alpha inh -74, PLK1 PBD block inactive, HP1b binding inh inactive and JMJD2A Tudor inconclusive.
`O=C(c1cc(-c2ccccc2)nc2ccccc12)N1CCOCC1` gave KAT2A inh inactive, BAZ2B block inactive, PLK1 PBD block inactive, HP1b binding inh inactive and JMJD2A Tudor inactive.
`N#Cc1c(-c2cccc(Br)c2)cc(-c2ccco2)[nH]c1=O` gave KAT2A inh inactive, BAZ2B block 44.7µM, PI5P4K alpha inh -61.6, PLK1 PBD block 13.4µM, HP1b binding inh inactive and JMJD2A Tudor inconclusive.
For O=C(NC(NC(=S)Nc1ccccc1Cl)C(Cl)(Cl)Cl)c1cccc(Cl)c1 (stereo not drawn) the results were KAT2A inh inactive, BAZ2B block inactive, PI5P4K alpha inh inactive, PLK1 PBD block inconclusive, HP1b binding inh inactive and JMJD2A Tudor inactive.
For CC1CCN(c2c([N+](=O)[O-])c(=O)n(-c3ccccc3)c3ccccc23)CC1 the results were KAT2A inh 1.41µM, BAZ2B block inactive, PI5P4K alpha inh inactive, PLK1 PBD block inactive, HP1b binding inh inactive and JMJD2A Tudor inactive.
CCCCCCCCCCCCCCCC[n+]1cccc(C(=O)N(CC)CC)c1 was read as KAT2A inh inactive, BAZ2B block inactive, PI5P4K alpha inh -73!, PLK1 PBD block inconclusive, HP1b binding inh inactive and JMJD2A Tudor inactive.
For COc1ccc(NC(=O)C2CCCN(S(=O)(=O)c3ccccc3)C2)c(OC)c1 (stereo not drawn) the results were KAT2A inh inactive, BAZ2B block inactive, PI5P4K alpha inh inactive, PLK1 PBD block inactive, HP1b binding inh inactive and JMJD2A Tudor inactive.
`Cc1oc(C)c2c(=O)ccc3c(c12)OC(N)=C(C#N)C3c1ccccc1` (stereo not drawn) gave KAT2A inh inactive, BAZ2B block inconclusive, PI5P4K alpha inh inconclusive, PLK1 PBD block inactive, HP1b binding inh inactive and JMJD2A Tudor inactive.
`CCOC(=O)c1scc(-c2ccccc2)c1S(=O)(=O)Nc1cc(Cl)c(OC)cc1OC` gave KAT2A inh inactive, BAZ2B block inconclusive, HP1b binding inh inconclusive and JMJD2A Tudor inactive.
`CCOC(=O)N1CCN(C(=O)c2cn(C)c(=O)c3c2c2ccccc2n3C)CC1` gave KAT2A inh inactive, BAZ2B block inactive, PLK1 PBD block inactive, HP1b binding inh inactive and JMJD2A Tudor inactive.
For Cc1cccc(NC2=C(NCCO)C(=O)c3ccccc3C2=O)c1 the results were KAT2A inh inactive, BAZ2B block 20µM, PI5P4K alpha inh inactive, PLK1 PBD block inactive, HP1b binding inh 20µM and JMJD2A Tudor 56µM.
`O=C(CCCN1C(=O)/C(=C\c2cccs2)SC1=S)Nc1ccc(O)cc1C(=O)O` gave KAT2A inh inactive, BAZ2B block inconclusive, PI5P4K alpha inh inconclusive, PLK1 PBD block inactive, HP1b binding inh inactive and JMJD2A Tudor inactive.
Screening CCOc1ccc(CCNC(=O)c2ccc(C)c(-n3cnc4cccnc43)c2)cc1 returned KAT2A inh inactive, BAZ2B block inactive, HP1b binding inh inactive and JMJD2A Tudor inactive.
`O=C(CSc1cn[nH]n1)Nc1ccc(Cl)cc1Cl` gave KAT2A inh inactive, BAZ2B block inactive, PI5P4K alpha inh inactive, PLK1 PBD block inactive, HP1b binding inh inactive and JMJD2A Tudor inactive.
For O=C(CCN1C(=O)/C(=C\C=C\c2ccccc2)SC1=S)Nc1ccc(C(=O)O)cc1 the results were KAT2A inh inconclusive, BAZ2B block 16µM, PI5P4K alpha inh inconclusive, PLK1 PBD block 24µM, HP1b binding inh 50µM and JMJD2A Tudor 22µM.
For O=C(CCS(=O)(=O)c1ccccc1)Nc1nc2cc3c(cc2s1)OCCO3 the results were KAT2A inh inactive, BAZ2B block 79µM, PI5P4K alpha inh inactive, PLK1 PBD block inactive, HP1b binding inh inactive and JMJD2A Tudor inactive.
For CCOc1ccc(NC(C(=O)Nc2cccc(C(C)=O)c2)c2ccccc2)cc1 (stereo not drawn) the results were KAT2A inh inactive, BAZ2B block 39.8µM, PI5P4K alpha inh inactive, PLK1 PBD block inactive, HP1b binding inh inactive and JMJD2A Tudor inconclusive.
`COc1ccc(NC(=S)Nc2ccc3nsnc3c2)cc1` gave KAT2A inh inactive, BAZ2B block inactive, PI5P4K alpha inh inactive, PLK1 PBD block 13µM, HP1b binding inh inconclusive and JMJD2A Tudor inconclusive.
`CCn1cc(S(=O)(=O)c2ccc(C)cc2)[nH]c1=O` gave KAT2A inh inactive, BAZ2B block inactive, PI5P4K alpha inh inactive, PLK1 PBD block inactive, HP1b binding inh inactive and JMJD2A Tudor inactive.
Screening COc1ccc(-c2nc3cnc(N4CCOCC4)nc3n(C[C@H]3CCCO3)c2=O)cc1 returned KAT2A inh inactive.
Screening O=C(O)c1cccc(-c2ccc(/C=N/NC(=O)C3COc4ccccc4O3)o2)c1 (stereo not drawn) returned KAT2A inh inactive, BAZ2B block inconclusive, PI5P4K alpha inh inactive, PLK1 PBD block inactive, HP1b binding inh inactive and JMJD2A Tudor inactive.
